Reference: the supplement of paper PMC12494721
Structures can show the parent of a compound that is named as a salt.

What follows are molecules tested on Klebsiella aerogenes DSM 30053 (assay: growth (OD595) fold change vs plate DMSO controls (fold change (ratio)); higher = more growth). Details: incubation time: 27 h, anaerobic, 37 °C.
In short: (§1)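 Each value is the mean of 2 biological replicates, and fold changes above 1.5 were set to NA. The underlying readings were taken at 595 nm from shaken anaerobic mGAM cultures in 96-well plates after 27 h at 37 °C. They were blank-subtracted, corrected for compound background using 20 µM compound solutions in water, and converted to OD with a calibration factor of 5. Growth is the fold change relative to the median of the plate DMSO controls.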
`CCN(CC)C(=O)N1CCN(C)CC1` [Diethylcarbamazine citrate] (20 µM) was tested, and the growth was 1.04.
`CCCCCCCN(CC)CCCC(O)c1ccc(NS(C)(=O)=O)cc1` (stereo not drawn) [Ibutilide fumarate] (20 µM) gave a growth of 1.09.
Molecule `CCN(CCCCOC(=O)c1ccc(OC)c(OC)c1)C(C)Cc1ccc(OC)cc1` (stereo not drawn) [Mebeverine hydrochloride] (20 µM) has a growth of 0.995.
`N=C(N=C(N)N)N1CCOCC1` [Moroxidine hydrochloride] (20 µM) gave a growth of 1.
Molecule `O=c1[nH]c(=O)n([C@H]2C[C@H](O)[C@@H](CO)O2)cc1I` [Idoxuridine] (20 µM) has a growth of 1.04.
In the case of `Cc1cc(C2CCCCC2)n(O)c(=O)c1` [Ciclopirox ethanolamine] (20 µM), the growth is reported as 1.06.
With `CC[N+](C)(C)Cc1ccccc1Br` [Bretylium tosylate] (20 µM) the growth was 1.06.

These molecules were tested on Ruminococcus gnavus DSM 108212 in the same assay as above. Details: incubation time: 27 h, anaerobic, 37 °C.
In short: as §1
For `CC1CC(OC(=O)C(O)c2ccccc2)CC(C)(C)C1` (stereo not drawn) [Cyclandelate] (20 µM), the growth was 1.02.
With `COc1ccc(C(=O)CC(=O)c2ccc(C(C)(C)C)cc2)cc1` [Avobenzone] (20 µM) the growth was 0.891.
`Cc1nc2ccccc2n1Cc1ccc(Cl)cc1` [Chlormidazole] (20 µM) gave a growth of 0.899.
Molecule `Cn1nnnc1SCC1=C(C(=O)O)N2C(=O)[C@@H](NC(=O)[C@H](O)c3ccccc3)[C@H]2SC1` [Cefamandole sodium salt] (20 µM) has a growth of 0.971.
In the case of `CCN1CCC[C@H]1CNC(=O)c1c(O)c(Cl)cc(Cl)c1OC` [Raclopride] (20 µM), the growth is reported as 0.999.
With `O=c1oc2ccccc2c(O)c1Cc1c(O)c2ccccc2oc1=O` [Dicumarol] (20 µM) the growth was 0.883.
`S=C([S-])NCCNC(=S)[S-].S=C([S-])NCCNC(=S)[S-].[Mn+2].[Zn+2]` (20 µM) gave a growth of 1.01.
In the case of `CC(NCCC(c1ccccc1)c1ccccc1)c1ccccc1` (stereo not drawn) [Fendiline hydrochloride] (20 µM), the growth is reported as 1.09.
`Nc1ccc(S(=O)(=O)Nc2nccs2)cc1` [Sulfathiazole] (20 µM) was tested, and the growth was 0.853.
In the case of `CC(=O)/N=c1/sc(S(N)(=O)=O)nn1C` [Methazolamide] (20 µM), the growth is reported as 0.848.
`Oc1ccccc1O` [Catechol] (20 µM) was tested, and the growth was 0.98.
In the case of `COc1cc(C(=O)NS(=O)(=O)c2ccccc2C)ccc1Cc1cn(C)c2ccc(NC(=O)OC3CCCC3)cc12` [Zafirlukast] (20 µM), the growth is reported as 0.355.
`COc1nc(N)nc2c1ncn2[C@@H]1O[C@H](CO)[C@@H](O)[C@@H]1O` [Nelarabine] (20 µM) was tested, and the growth was 0.914.
In the case of `O=C(NCc1ncc(C(F)(F)F)cc1Cl)c1c(Cl)cccc1Cl` (20 µM), the growth is reported as 1.03.
With `CCc1oc2ccccc2c1C(=O)c1cc(Br)c(O)c(Br)c1` [Benzbromarone] (20 µM) the growth was 0.873.
`Nc1nc(=O)[nH]cc1F` [Flucytosine] (20 µM) showed a growth of 1.03.
In the case of `CC[N+](CC)(CC)CCOc1cccc(OCC[N+](CC)(CC)CC)c1OCC[N+](CC)(CC)CC` [Gallamine triethiodide] (20 µM), the growth is reported as 0.905.
In the case of `COc1cc(C)nc(-n2nc(C)cc2OC)n1` [Epirizole] (20 µM), the growth is reported as 0.89.
Molecule `COc1ccccc1O` [Guaiacol] (20 µM) has a growth of 1.02.
`COc1cccc2c1C(=O)c1c(O)c3c(c(O)c1C2=O)C[C@@](O)(C(=O)CO)C[C@@H]3O[C@H]1C[C@H](N)[C@@H](O)[C@H](C)O1` [Epirubicin hydrochloride] (20 µM) gave a growth of 0.386.
`Cc1onc(-c2ccccc2)c1C(=O)N[C@@H]1C(=O)N2[C@@H]1SC(C)(C)[C@@H]2C(=O)O` [Oxacillin sodium] (20 µM) showed a growth of 0.
Molecule `CCCOc1cc(N)ccc1C(=O)OCCN(CC)CC` [Propoxycaine hydrochloride] (20 µM) has a growth of 1.35.
For `OC[C@H]1O[C@H](O[C@H]2O[C@H](CO)[C@@H](O)[C@H](O)[C@H]2O)[C@H](O)[C@@H](O)[C@@H]1O` [Trehalose] (50 µM), the growth was 1.06.
In the case of `CN1[C@@H]2CC[C@H]1C[C@@H](OC(c1ccccc1)c1ccccc1)C2` [Benztropine mesylate] (20 µM), the growth is reported as 1.
Work on `C[C@H](CCC(=O)O)[C@H]1CC[C@H]2[C@@H]3CC[C@@H]4C[C@H](O)CC[C@]4(C)[C@H]3CC[C@]12C` [Lithocholic acid] (20 µM) yielded a growth of 0.903.
`CN(C)CCC=C1c2ccccc2COc2ccccc21` [Doxepin hydrochloride] (20 µM) was tested, and the growth was 0.833.
